Screening results from PubChem BioAssay.
An excerpt weighted towards active compounds, which were near 20% of everything screened.
Cycloheximide cs: counter-screen for Shiga toxin inhibitors: cycloheximide protein synthesis inhibition | cell reporter, cycloheximide protein synthesis inhibition counterscreen | max response, % | 12% of 300,000 active | AID 2314; in the data active = max response mostly above about 13%, no sharp cut-off; inactive = mostly below about 14%; note: read at 38.3 µM for the half of the compounds with a filed dose
Pf growth 96h: P. falciparum growth inhibition at 96 hour, primary screen for plastid delayed-death inhibitors; P. falciparum luciferase reporter growth, 96 h; Potency, µM (top dose mostly 28.7 µM), hits mostly inhibitors; 6.9% of 320,000 active; AID 504834
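P. falciparum expressing integrated firefly luciferase grown in erythrocytes (2% hematocrit, 0.05% parasitemia final) with compounds for 96 hours at 37 C, 5% CO2. Growth inhibition read as loss of luminescence after adding luciferase detection reagent.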
Pf growth 48h: inhibits P. falciparum growth in the first generation, 48 h; P. falciparum luciferase growth in erythrocytes, 48 h; Potency, µM (highest dose often 28.7 µM), hits mostly inhibitors; 5.9% of 310,000 active
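Growth was read as firefly luciferase luminescence after a 48 h, 37 C, 5% CO2 exposure of compounds to reporter-bearing P. falciparum cultures (0.1% parasitemia, 2% hematocrit final) in Albumax-supplemented RPMI 1640.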
Shiga toxin inh: Shiga toxin inhibition; inhibition, % at 38.7 µM; 9.2% of 290,000 active; Vero cells, Shiga toxin protein synthesis inhibition reporter; in the data active = inhibition mostly above about 28%, no sharp cut-off; inactive = mostly below about 43%
HCMV inh: blocks human cytomegalovirus replication; HFF cells, HCMV-luciferase reporter, 72 h; stronger effect = lower value; activity change, negative = inhibition, % at 57.5 µM; 4.5% of 410,000 active; in the data active = activity change below about -60%; inconclusive = no clear call, values can overlap the other calls; inactive = above about -39%
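Two-dose cell screen: HFF monolayers treated with compounds and infected with luciferase-expressing HCMV at 1 PFU/cell, 72 h at 37C, then lysed for luciferase measurement.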
Hits are given with their value; n = inactive; u = inconclusive; x = no result shown; + = active, no number; ! = not confirmed by another sample; [ ] = dose if it differs, or a comment. Unless noted, calls come from the whole dose curve; as a rule, active = well fitted inhibition curve with a large enough effect; inconclusive = small, poorly fitted or top-dose-only effect, or another doubt; inactive = no such curve, though single readings can be large or run the other way.

SMILES	Cycloheximide cs	Pf growth 96h	Pf growth 48h	Shiga toxin inh	HCMV inh
Cc1csc(NC(=O)CCc2c(C)nc3cc(-c4cccc(F)c4)nn3c2C)n1	n	u	u	n	n
COc1cc(CNCCCN2CCOCC2)cc(Br)c1OCc1ccc(Cl)cc1	n	u	u	n	-99
O=C(NCCc1csc(-c2ccccc2)n1)c1cccs1	13.1	n	n	n	n
Cc1ccc2[nH]c(=O)c(CN(Cc3cccs3)C(=S)NCc3ccco3)cc2c1	n	n	u	n	u
O=C(NNC(=O)C1CCN(S(=O)(=O)c2ccccc2)CC1)c1ccccc1O	n	u	n	n	n
C=CCN=Cc1sc2ccc(OCC)cc2c1O	51	n	n	153	n
CC(C)(C)OC(=O)N1CCC(c2c(C(=O)N3CCN(C(=O)c4ccco4)CC3)cnn2-c2ccccc2Cl)CC1	x	x	x	x	n
S=C(Nc1ccc2nccnc2c1)N1CCCC1	28.1	n	n	n	n
O=c1c2cccnc2[nH]c(=S)n1CCCN1CCN(c2ccc(F)cc2)CC1	n	x	n	n	n
O=C(N/N=C/c1cccc2nccnc12)c1ccccc1O	19	u	u	37	n
O=C(c1cnn2c(C(F)(F)F)cc(-c3ccccc3)nc12)N1CCCCC1c1cccnc1 (stereo unspecified)	n	u	u	n	u
Cc1ccc(S(=O)(=O)CC(=O)Nc2nc3ccccc3s2)cc1	n	u	n	n	n
CCOc1cc(/C=C/c2ccc3cccc([N+](=O)[O-])c3n2)ccc1O	13	n	n	n	-99
Cc1cccc(N2CC(C(=O)Nc3nnc(SCCN4CCOCC4)s3)CC2=O)c1 (stereo unspecified)	n	u	n	n	n
CCOc1ccc(S(=O)(=O)Nc2ccccc2C(=O)Nc2ccccc2N2CCOCC2)cc1	n	x	n	n	x
O=C(CSc1ccc(-c2cccc([N+](=O)[O-])c2)nn1)NCc1ccccc1	n	n	n	n	n
O=c1[nH]c(COc2ccc(Cl)cc2Cl)nc2ccccc12	38	n	n	41	n
Cc1ccc(NC(=O)CCNS(=O)(=O)c2ccc(OC(F)(F)F)cc2)c(O)c1	n	n	n	n	n
COc1ccc(C)cc1NC(=O)C(Sc1nncn1C)c1ccccc1 (stereo unspecified)	n	n	n	n	n
CCOc1cc2[nH]c(=S)n(Cc3ccc(C(=O)O)cc3)c(=O)c2cc1OCC	n	9.3µM	n	n	n
COc1ccccc1N=Cc1c(C)c(C#N)c2[nH]c3ccccc3n2c1=O	18	n	n	n	n
CC(CC(=O)c1ccc(F)cc1)N1CCN(c2ccccc2)CC1 (stereo unspecified)	x	x	x	x	n
Cc1ccc(N2CCN(Cc3ccccc3)CC2=O)c(C)c1	n	u	n	n	n
CCOc1ccccc1NC(=O)c1c(NC(=O)c2ccccc2C)sc2c1CCC(C)C2 (stereo unspecified)	x	x	x	x	n
CCOc1ccc2nc(NC(=O)c3cnccn3)sc2c1	32	n	n	62	n
SMILES	Cycloheximide cs	Pf growth 96h	Pf growth 48h	Shiga toxin inh	HCMV inh
O=[N+]([O-])C(/C=C(\Cl)[N+](=O)[O-])=C(N1CCCCC1)N1CCCCC1	n	1.2µM	u	n	n
CC(=O)n1cc([C@@H]2C=C(C(=O)O)O[C@H](OCc3ccc(CO)cc3)C2)c2ccccc21	n	n	n	n	n
Cc1cc(NC(=O)CSc2nnc(-c3ccc(S(=O)(=O)N4CCCC4)cc3)n2C)no1	n	12µM	u	n	n
CC(=O)c1cccc(OCc2cc(C(=O)N3CCSCC3)no2)c1	48	u	n	150	n
CCN(Cc1ccncc1)C(=O)c1ccco1	n	n	u	n	n
CC(C)CN1C(=O)C(=O)N(CC(=O)c2ccc3c(c2)OCO3)C1=O	x	n	n	x	n
CC(=O)c1ccc(N2CCN(C(=O)c3cc(-c4ccncc4)nc4ccc(Cl)cc34)CC2)cc1	14	n	u	n	n
CCn1cc(C(=O)NCCC(C)C)c(=O)c2cc(F)c(N3CCN(C(=O)c4ccco4)CC3)cc21	n	2.33µM	u	n	n
Cc1ccc(C)c(CS(=O)(=O)c2cn(CC(=O)N3CCC(C)CC3)c3ccccc23)c1	n	5.22µM	u	n	u
COc1ccccc1N1CCN(C(=O)C2CCC(Cn3c(=S)[nH]c4ccccc4c3=O)CC2)CC1 (stereo unspecified)	n	n	10µM	n	n
O=C(Nc1ccc(Br)cn1)c1cccc2ccccc12	x	x	x	x	n
O/N=C/C1=C(Cl)c2ccccc2CC1	n	n	n	n	n
CCCNCC(O)COc1ccccc1C(=O)CCc1ccccc1 (stereo unspecified)	n	3.3µM!	1.2µM	n	n
Cc1nc2ccccc2c(=O)n1/N=C/c1ccccn1	27.8	n	n	n	u
Nc1nnnn1/N=C/c1cccc(Oc2ccccc2)c1	n	7.4µM	n	n	n
CSc1nc2nccc(-c3ccc(-c4ccccc4)cc3)n2n1	n	10µM	x	n	n
CCCn1c(N)c(C(=O)COC(=O)CCNS(=O)(=O)c2ccccc2F)c(=O)[nH]c1=O	x	n	n	x	n
CCOc1c(OC(C)=O)ccc(/C=C/c2ccc3cccc(OC(C)=O)c3n2)c1[N+](=O)[O-]	43.4	8.28µM	6.57µM	+	n
COc1cccc(-c2nc(-c3ccncc3)no2)c1	35	n	n	121	n
C1CC1Cc1noc(CN2CCN(C3C4CC5CC(C4)CC3C5)CC2)n1 (stereo unspecified)	n	13.1µM	n	n	n
CCOc1ccccc1NC(=O)C(C)CC (stereo unspecified)	n	n	n	n	n
COc1cc(C(=O)NCCc2ncccc2C)ccc1OC1CCN(C(C)=O)CC1	n	n	9.28µM	n	n
CC(C)N(C(=O)CSc1ccc(S(=O)(=O)N2CCCCC2)cn1)C(C)C	x	u	u	x	n
CC(Cc1c[nH]c2ccccc12)C(=O)N1CCN(c2ccccc2F)CC1 (stereo unspecified)	n	n	n[0.00184 µM]	n	n
CC1CC(CCC(=O)NC(=S)Nc2ccc(Cl)cn2)C(=O)O1 (stereo unspecified)	n	u	n	n	u
SMILES	Cycloheximide cs	Pf growth 96h	Pf growth 48h	Shiga toxin inh	HCMV inh
O=C1C=C(c2ccc(-c3ccccc3)cc2)C[C@@H](c2ccc(Cl)cc2)C1	x	n	u	x	n
COc1ccccc1C1=NN(C(=S)Nc2ccccc2)C(c2ccco2)C1 (stereo unspecified)	28	n	n	51	n
CCOc1ccccc1NC(=O)C1=C(C)Nc2ncnn2C1c1sccc1C (stereo unspecified)	x	x	x	x	n
COc1ccc(-c2cc(=O)oc3cc(O)ccc23)cc1	n	n	n	n	-96.0
CCOC(=O)c1ccc(Cl)c(NC(=O)c2ccc(-c3ccccc3)cc2)c1	n	n	n	n	n
Cc1cc(C(c2nnnn2Cc2ccccc2)N2CCOCC2)c(C)n1-c1ccc2c(c1)OCO2 (stereo unspecified)	18	n	9.3µM	42	x
CCC[C@@H](CNC)NC[C@H](Cc1ccccc1)NCCCCc1ccccc1	n	1.7µM	u	n	u
CSCC[C@H](NC(=O)c1nn(C)c(=O)c2ccccc12)c1nc2ccccc2[nH]1	n	u	u	n	n
CC1CCCC(C)N1C(=O)COC(=O)c1cc(=O)[nH]c2ccccc12 (stereo unspecified)	x	x	x	x	n
O=S(=O)(NCc1ccc(F)cc1)c1ccc(-n2cccn2)cc1	n	u	n	n	n
CCCNC(=O)C1CN(S(=O)(=O)c2ccccc2)CCN1S(=O)(=O)c1ccccc1 (stereo unspecified)	n	x	n	n	n
CCOc1ccc(N2CC(NC(=O)C3CC3)CC2=O)cc1 (stereo unspecified)	x	x	x	x	n
O=C(Nc1cccc(C(=O)N2CCOCC2)c1)c1ccccc1	n	5.2µM	n	n	n
COc1ccc2c(c1OC)C(=O)N1N=C(c3ccc(-c4ccccc4)cc3)CC21 (stereo unspecified)	n	u	u	n	u
CC(C)CC(=O)Nc1ccc2oc(-c3cccnc3)nc2c1	26.5	x	n	n	n
Cc1ccc(CNC(=O)c2cc(S(=O)(=O)N3CCCC3)cn2C)cc1	n	n	n	n	n
